Screening data from PubChem BioAssay.
The list is not random: actives were taken first. Their share in the collection is about 1.4%.
RN4220 kill = S. aureus RN4220 growth inhibition; inhibition, % (no concentration beside the values); 330,000 compounds, 0.33% hits; OD600, 16 h; in the data active = inhibition above about 85%;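 note: plate controls were untreated cells for no effect and reference antibiotic for full effect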
DUSP3 inh = DUSP3 (human) phosphatase inhibition; P51452; recombinant VHR phosphatase, pNPP absorbance; inhibition, % at 13.3 µM; 290,000 compounds, 0.52% hits; in the data active = inhibition above about 50%
SARS 3CLpro inh = SARS-CoV 3CLpro protease inhibition. AID 1706. P0C6X7. recombinant SARS-CoV 3CLpro, quenched FRET peptide cleavage. 290,000 compounds, 0.14% hits. inhibition, % at 6 µM; in the data active = inhibition above about 12%
ugtP null kill = growth inhibition of S. aureus ugtP deletion strain | growth inhibition, % (test concentration not listed) | S. aureus RN4220 ugtP deletion, OD600 growth, 16 h | 330,000 compounds, 0.54% hits; in the data active = growth inhibition above about 68%;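 note: plate controls were untreated wells for no effect and antibiotic for full effect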
BJeLR viability = kills HRASV12-expressing BJeLR cells | BJeLR (HRASV12) viability, CellTiter-Glo ATP luminescence, 48 h | inhibition, % (concentration not given with the values) | 300,000 compounds, 0.17% hits; in the data active = inhibition above about 50%
PrPC surface inh = inhibitors of human cell surface prion protein PrPC; AID 720596; 370,000 compounds, 0.43% hits; TR-FRET read-out; P04156; inhibition, % at 13.8 µM; in the data active = inhibition above about 24%; note: 0% = median of the test wells and 100% = reference compound wells
PrPC confirm = confirmation of inhibitors of cell surface human prion protein | 1,500 compounds, 65% hits | inhibition, % at 13.8 µM | shares compounds with PrPC surface inh | cell surface PrPC level, TR-FRET | AID 743200; in the data active = inhibition above about 25%
LD9 cytotox = counter-screen for PrPc inhibitors: cytotoxicity in LD9 cells; shares compounds with PrPC surface inh; luminescence viability; inhibition, % at 13.8 µM; 1,500 compounds, 29% hits; in the data active = inhibition above about 9.5%
* hit, by the source's call; . = not tested or not shown.

SMILES	RN4220 kill	DUSP3 inh	SARS 3CLpro inh	ugtP null kill	BJeLR viability	PrPC surface inh	PrPC confirm	LD9 cytotox
Cn1c(=O)n(C)c2cc(C=C3SC(=O)N(CC(=O)N4CCOCC4)C3=O)ccc21	0	.	.	-12	.	.	.	.
O=c1[nH]c(CN2CCN(c3ccc(O)cc3)CC2)nc2scc(-c3ccc(Cl)cc3)c12	4	47	6	7	30	26*	39*	13*
CC(C)(C)c1ccc(OCCC(=O)Nc2cccc(S(=O)(=O)N3CCCCC3)c2)cc1	.	-5	1	.	2	24*	20	-1
CCOc1ccc2c(c1)C(C)=CC(C)(C)N2S(=O)(=O)c1ccc(NC(C)=O)cc1	8	25	3	-10	50	24*	12	16*
N#Cc1cn(C2OC(CO)C(O)C2O)c2ncnc(N)c12 (centres undefined)	.	.	.	.	.	26*	30*	40*
CCN(CC)CCCNC(=O)c1oc2ccc3c(c2c1C)C(O)CC(C)(C)O3 (centres undefined)	3	83	0	2	4	-8	.	.
CC(C)(C)C1COC(=O)C(Cc2ccc(F)cc2)CC=CCC(CC(=O)NC(CO)Cc2ccccc2)C(=O)N1 (centres undefined)	3	.	.	-6	.	.	.	.
O=C(NC(Cc1ccccc1)C(=O)O)c1ccncc1 (centres undefined)	0	.	.	-1	.	.	.	.
COc1cc(OC)c(C#N)c(S(=O)(=O)Cc2ccccc2)c1	10	13	1	5	-1	7	.	.
COc1ccc(CNC(=O)c2cccc3c(-c4cccc(C(N)=O)c4)coc23)cc1OC	.	.	.	.	.	37*	25*	28*
CC(NC(=O)CCC(=O)c1cccs1)c1ccccc1 (centres undefined)	-1	.	.	0	7	-3	.	.
c1ccc(Cc2nnc(Sc3ccccc3)c3ccccc23)cc1	0	-2	-1	46	-3	53*	71*	-14
CC(N)C(=O)NC1C2C(=C(O)CC(O)C2O)C(=O)OC1(C)C(Cl)Cl (centres undefined)	.	.	.	.	.	93*	100*	26*
N#Cc1c(-c2ccccc2)nc(SCC(=O)Nc2ccccc2)[nH]c1=O	0	-22	-1	0	.	28*	39*	-5
Cc1nc(-c2ccc(S(=O)(=O)Nc3ccc(Br)cc3Cl)s2)cs1	96*	8	5	83	1	37*	53*	-2
O=S(=O)(c1ccccc1)N1CCN(c2cccc(Cl)c2)CC1	10	18	1	38	5	-5	.	.
COc1ccc(Oc2nc(-c3ccccn3)ncc2OC)cc1	7	-2	-7	-4	2	-1	.	.
O=C(CCc1ccccc1)Nc1ccccc1	7	13	0	-1	-17	2	.	.
N#CC(C#N)=C1C=CC=CN1/C(=C\c1ccco1)C(=O)c1ccccc1	37	-20	-1	74	.	74*	67*	79*
CCC(C)Sc1ccc(C2C3C(=O)N(C)C(=O)C3[C@]3(C(=O)OC)CCCCN23)cc1 (some centres undefined)	5	.	.	-24	.	.	.	.
CCN1/C(=C/C=C/C2=[N+](CC)c3ccccc3C2(C)C)C(C)(C)c2ccccc21	.	.	.	.	.	77*	96*	78*
C=C1[C@@H](C)[C@H]2[C@H](Cc3ccccc3)NC(=O)[C@]23OC(=O)/C=C/[C@H](O)CCC[C@@H](C)C/C=C/[C@H]3[C@@H]1O	.	16	4	.	25	41*	19	9.7*
CC(C)OC(=O)CSc1nc(Cc2cccs2)nc2ccccc12	5	7	2	2	-1	37*	23	-3
Cc1ccc(N2C(=O)N3C4c5ccccc5OCC4C(c4ccccc4)[C@@]3(C)C2=O)cc1 (some centres undefined)	-3	.	.	-3	.	.	.	.
CCc1nnc(NS(=O)(=O)c2ccc(NC(=S)NC(=O)c3ccccc3)cc2)s1	18	-4	11	74	-9	-4	.	.
SMILES	RN4220 kill	DUSP3 inh	SARS 3CLpro inh	ugtP null kill	BJeLR viability	PrPC surface inh	PrPC confirm	LD9 cytotox
COC(=O)CSc1cnc2ccccc2n1	7	0	5	4	3	-2	.	.
CC(=O)Nc1nonc1NC(C)=O	5	-6	4	6	-4	2	.	.
CC(=NNC(=O)c1ccccc1)c1c(C)[nH]n(-c2ccccc2)c1=O	8	.	.	-7	.	.	.	.
COc1ccc2nc(C)cc(SCC(NC(C)=O)C(=O)OC(C)C)c2c1 (centres undefined)	4	6	1	10	-2	12	.	.
C#CCOCCOCCOCCNc1nc(N2CCN(C(=O)CCCCCCCCCCNC(=O)C(CO)n3cc(CCCSC)nn3)CC2)nc(N2CCN(C(=O)CCCCCCCCCCNC(=O)C(CCC(=O)O)n3cc(CCCCCN)nn3)CC2)n1 (centres undefined)	5	.	.	4	.	.	.	.
CN(C)C(CO)c1nnc(C(Cc2ccc(O)cc2)NC(=O)C2CCNCC2)o1 (centres undefined)	4	.	.	1	.	.	.	.
Clc1cccc(CNc2ccn3nc(-c4ccc(OCc5ccccc5)cc4)cc3n2)c1	.	.	.	.	.	37*	32*	-7
C[C@@]12CCC=CC1C(c1ccc3ccccc3c1Br)N(Cc1ccccc1)C2=O (some centres undefined)	-5	.	.	2	.	.	.	.
Cc1cc(C)nc(NS(=O)(=O)c2ccc(NC(=O)CSc3nc(-c4ccccc4)c(C#N)c(=O)[nH]3)cc2)n1	6	28	-1	12	-2	50*	72*	-2
CO[C@H]([C@H](C)/C=C/N(C)C=O)[C@@H](C)C(=O)CC[C@H](C)[C@H](O)[C@H](C)[C@H]1OC(=O)/C=C/C(C)=C/C[C@H](O)C[C@@H]2C=CC[C@@H](C[C@H](OC)[C@@]3(CO3)[C@@H](OC)C[C@@H](OC)[C@@H]1C)O2	.	.	.	.	.	41*	37*	39*
COc1cccc(OCc2cc(C(=O)N(C)Cc3nc4ccccc4[nH]3)no2)c1	1	51*	-3	2	7	29*	39*	2
OCC1OC(OC2C(CO)O[C@@](O)(CO)C2O)C(O)C(O)C1O (some centres undefined)	9	.	.	-3	.	.	.	.
COc1cc(NC2CCCCC2O)c2nc(-c3ccc(Cl)cc3)ccc2c1 (centres undefined)	-19	32	0	25	5	39*	6	-2
CSCCC(NC(=O)OC(C)(C)C)c1nnc(SCC(N)=O)o1 (centres undefined)	7	.	.	1	.	.	.	.
